Screens (PubChem BioAssay)
Shown are actives, neighbours in structure and some others; about 0.94% of the full set was active somewhere.
SK-BR-3 tox 24h: SK-BR-3 proliferation inhibitors, primary screen, cell-based, human, 24 h | AID 847, 2007 | viability, % at 10 µM | SK-BR-3 viability, CellTiter-Glo ATP luminescence; active compounds read low | 41,000 compounds, 0.47% hits;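 active = viability at or below the median of all test compounds minus 3 SD, in both replicates if run twice, cut at about 45% in these data; inconclusive = duplicate replicates that disagree with each other; inactive = viability above that cutoff in every replicate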;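 note: 100% = median untreated cell wells and 0% = median positive control drug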
Her2 expr inh: inhibitors of Her2 protein expression, primary screen, SKBR-3 cells, AlphaScreen, 66K library; Receptor tyrosine-protein kinase erbB-2 (Homo sapiens), P04626; SKBR-3 HER2 protein level, 18-24 h; active compounds read low; HER2 level % of control, % at 10 µM; 65,000 compounds, 0.69% hits;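 active = HER2 level under 5% of the carrier-only control; inconclusive = no clear call, values can overlap the other calls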;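 note: 100% = DMSO carrier and 0% = 500 nM PU-H71 HSP90 inhibitor; lower value means stronger loss of Her2 protein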
Target sequence (P04626 whole entry, looked up): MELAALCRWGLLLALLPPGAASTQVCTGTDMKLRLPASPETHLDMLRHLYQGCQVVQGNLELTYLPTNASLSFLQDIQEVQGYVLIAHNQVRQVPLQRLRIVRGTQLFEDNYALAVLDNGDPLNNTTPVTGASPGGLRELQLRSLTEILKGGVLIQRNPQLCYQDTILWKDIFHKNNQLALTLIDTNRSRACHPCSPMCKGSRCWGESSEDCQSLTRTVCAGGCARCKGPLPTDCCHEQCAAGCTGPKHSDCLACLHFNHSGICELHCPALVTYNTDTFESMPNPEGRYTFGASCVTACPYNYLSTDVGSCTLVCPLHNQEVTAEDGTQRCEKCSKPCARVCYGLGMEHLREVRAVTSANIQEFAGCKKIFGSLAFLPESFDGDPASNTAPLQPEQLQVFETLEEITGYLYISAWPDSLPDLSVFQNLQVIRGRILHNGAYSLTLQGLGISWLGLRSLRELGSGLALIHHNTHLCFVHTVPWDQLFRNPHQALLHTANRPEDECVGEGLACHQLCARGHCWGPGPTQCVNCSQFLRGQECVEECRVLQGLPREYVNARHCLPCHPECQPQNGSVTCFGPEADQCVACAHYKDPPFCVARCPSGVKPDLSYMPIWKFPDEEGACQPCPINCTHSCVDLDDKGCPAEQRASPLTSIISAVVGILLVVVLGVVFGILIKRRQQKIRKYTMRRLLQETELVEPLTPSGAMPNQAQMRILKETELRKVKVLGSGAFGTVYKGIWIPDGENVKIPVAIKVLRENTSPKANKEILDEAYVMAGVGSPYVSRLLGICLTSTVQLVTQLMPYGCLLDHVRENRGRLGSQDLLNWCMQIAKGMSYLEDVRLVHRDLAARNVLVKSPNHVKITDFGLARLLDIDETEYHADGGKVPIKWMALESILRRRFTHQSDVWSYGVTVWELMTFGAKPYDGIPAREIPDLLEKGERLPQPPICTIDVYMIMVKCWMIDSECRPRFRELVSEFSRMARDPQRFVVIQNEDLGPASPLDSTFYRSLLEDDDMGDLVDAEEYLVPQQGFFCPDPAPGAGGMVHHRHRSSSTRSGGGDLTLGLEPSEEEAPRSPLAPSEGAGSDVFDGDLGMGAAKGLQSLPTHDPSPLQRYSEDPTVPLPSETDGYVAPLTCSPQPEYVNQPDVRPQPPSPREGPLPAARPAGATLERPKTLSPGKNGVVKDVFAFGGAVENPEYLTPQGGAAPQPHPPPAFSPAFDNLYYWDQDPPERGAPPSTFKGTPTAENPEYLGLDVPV
MMP13 inh: human MMP13 inhibitors, primary screen, biochemical, FRET peptide cleavage; Collagenase 3 (Homo sapiens), P45452; MMP-13 fTHP FRET cleavage, Mca fluorescence; inhibition, % at 4 µM; 65,000 compounds, 0.07% hits;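 active = inhibition above the mean of compound-free control plate wells plus 3 SD, cut at about 14% in these data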;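 note: 0% = DMSO wells and 100% = wells with reference MMP-13 inhibitor after basal subtraction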
Active calls of the source: *; u = inconclusive; x = not tested or not shown.

SMILES	SK-BR-3 tox 24h	Her2 expr inh	MMP13 inh
CCSC1(SCC)N=C(N)C2(C#N)C(c3ccc(OC)c(OC)c3OC)C12C#N (stereo unspecified)	100.3	3.5*	-2.5
Cc1ccc2cc(CNC(C)C)c(=O)[nH]c2c1	80.1	89.9	-10.6
Cn1nnnc1Sc1nc(-c2cccnc2)nc2ccccc12	x	-12.7*	-0.7
C=CCc1cccc2cc(C(=O)N(C)C)c(=O)oc12	104.3	112.5	-2.9
CCNC(=O)c1ccccc1NC(=O)c1cccc(S(=O)(=O)N2CCC(C)CC2)c1	56.8	95.2	4.4
CC1CC(N(C(=O)c2ccco2)c2ccccc2)c2ccccc2N1 (stereo unspecified)	66.5	89.8	6.5
Cc1cccc(C)c1N1C(=O)c2ccccc2C1=O	94.3	89.3	-16.2
CN1CCN(CC(=O)N2CCn3c4c(c5cc(C6CCCCC6)ccc53)CCCC42)CC1 (stereo unspecified)	x	-15.7*	-10.5
C=CCc1cccc2cc(C(=O)NC)c(=O)oc12	108.1	-18.3*	-11.0
CCOc1ccc(-c2[nH]ncc2Oc2ccccc2OCC)c(O)c1	90.4	-17.6*	-1.1
COCCCN(C(=O)Nc1ccccc1)C(C)c1ccncc1 (stereo unspecified)	x	97.2	5.2
COc1ccc(-n2nnc3c(SCC(=O)Nc4ccc5c(c4)OCCO5)ncnc32)cc1	x	-7.2*	1.8
COc1ccc(OC)c(NC(=O)C2CCCN2C(=O)C2CCC(C)CC2)c1 (stereo unspecified)	x	83.0	-5.9
Fc1cccc(Cl)c1CSc1nnc(COc2cccc3cccnc23)o1	x	87.9	-2.7
O=C1CC(Sc2nnc(-c3ccccc3)o2)C(=O)N1c1ccccc1 (stereo unspecified)	114.0	7.7	1.2
COc1ccc2c(c1)OC1(C)CC2C(C(=O)c2ccccc2OC)C(=O)N1 (stereo unspecified)	x	88.8	-1.4
CN1CCN(c2nc(-c3cccs3)cc(C(F)(F)F)n2)CC1	74.6	74.6	-7.2
CCOc1ccc(C2CC(=O)NC(SCC(=O)OC)=C2C#N)cc1 (stereo unspecified)	x	87.9	2.2
Cc1nn2c(-c3ccco3)nnc2c2ccccc12	125.1	-1.1*	0.0
CCCn1c(-c2ccc(OC)cc2)nc2ccccc21	80.4	95.0	-13.0
CS(=O)(=O)N(CC(=O)N1CCN(c2ccccc2F)CC1)c1cccc(C(F)(F)F)c1	x	93.5	0.7
Cc1c(NC(=O)c2cccc(F)c2)c(=O)n(-c2ccccc2)n1C	93.6	-25.7*	-3.1
CCn1c(SCC(=O)Nc2cccc(C)n2)nnc1-c1ccco1	x	83.0	-0.4
N#CCSc1nc2cc(C(=O)N3CCCC3)ccc2c(=O)n1Cc1ccccc1	91.2	154.6	2.9
CC1CN(c2oc(COc3ccc(Cl)cc3Cl)nc2C#N)CC(C)O1 (stereo unspecified)	x	-19.2*	1.7
SMILES	SK-BR-3 tox 24h	Her2 expr inh	MMP13 inh
N#Cc1nc(-c2cccs2)oc1NCc1ccccc1Cl	73.0	92.7	-403.3
O=C(C1CCCN(S(=O)(=O)c2ccc(F)cc2)C1)N(Cc1cccs1)C1CC1 (stereo unspecified)	76.2	55.6	-1.0
CCSc1ccc2nnc(-c3ccc(F)cc3)n2n1	x	64.5	-19.3
CC1CCN(C(=O)Cn2c(SCC(=O)Nc3nccs3)nc3ccccc32)CC1	75.5	68.7	-5.8
COc1ccc(CCN(C)CCCC(C#N)(c2ccc(OC)c(OC)c2)C(C)C)cc1OC (stereo unspecified)	84.4	114.1	2.1
COC(=O)c1sccc1NC(=O)c1csc(C)c1	75.5	0.2*	-2.0
COc1ccc2c(c1OC)C(=O)OC2Nc1ccccn1 (stereo unspecified)	96.4	64.9	-3.0
COc1ccc(NC(=O)C(F)(OC)C(F)(F)F)c(OC)c1 (stereo unspecified)	41.4*	99.8	1.3
CCCn1c(SCC(=O)Nc2cccc(C)n2)nnc1-c1ccco1	87.7	-22.9*	1.7
Cc1ccc2c(c1)c1c3n2CCN(C(=O)CN2CCN(C)CC2)C3CCC1 (stereo unspecified)	88.6	74.9	-13.8
CC(C)Cc1nc2oc3c(N4CCN(C)CC4)ncnc3c2c2c1CCCC2	88.3	78.0	-0.7
Cc1ccccc1N1C(=O)CC(Sc2nnc(-c3ccccc3)o2)C1=O (stereo unspecified)	4.5*	-19.1*	-2.7
Cc1c(NC(=O)c2ccc(F)cc2)c(=O)n(-c2ccccc2)n1C	x	121.0	5.8
N#Cc1nc(COc2ccccc2Cl)oc1N1CCCCCC1	x	92.2	6.0
CCCCCn1c(SCC#N)nc2cc(C(=O)NCC3CCCO3)ccc2c1=O (stereo unspecified)	x	86.1	0.4
C=CCOC(=O)C1=C(C)Nc2nnnn2C1c1cc(OC)ccc1OC (stereo unspecified)	110.6	-18.2*	-1.0
CN1CCN(c2nc(-c3cccnc3)nc3ccccc23)CC1	x	113.0	1.6
CCNc1nc(NC(C)C)nc(NS(=O)(=O)c2ccc(Cl)cc2)n1	42.4*	105.2	4.2
Cc1ccc(CCNC(=O)C2CCCN(S(=O)(=O)c3cccc4nsnc34)C2)cc1 (stereo unspecified)	75.2	78.8	-8.1
Cc1ccc(C)n1-c1ccc(-c2nnc3n2CCCCC3)s1	x	109.8	2.3
CCOc1ccc(CCNC(=O)C2CCN(c3nn4c(=O)cc(C)nc4s3)CC2)cc1OCC	x	99.1	1.5
C=CCn1cnc2c(c1=O)c1nc3ccccc3nc1n2/N=C/c1cc(OC)c(OC)c(OC)c1	81.8	-25.2*	-2.6
CNC(=O)c1ccccc1NC(=O)c1cccc(S(=O)(=O)N2CCC(C)CC2)c1	43.1*	156.8	3.3
Cc1cccc(NC(=O)CNc2cc(C)ccc2C)c1	82.0	67.9	3.5
CCN(Cc1ccccc1)S(=O)(=O)c1ccc(C(=O)Nc2nnc(C3CC3)o2)cc1	x	81.1	-2.3
SMILES	SK-BR-3 tox 24h	Her2 expr inh	MMP13 inh
CCN(CC)c1nc(N)nc(NS(=O)(=O)c2ccc(Cl)cc2)n1	x	91.9	2.1
COc1ccccc1C1c2c(oc3ccc(Cl)cc3c2=O)C(=O)N1c1cc(C)on1 (stereo unspecified)	77.4	57.6	6.7
COC(=O)c1sccc1NC(=O)c1ccc(Cl)s1	98.2	4.0*	-1.5
Cc1ccc(S(=O)(=O)C2(C(=O)Nc3cccc(F)c3)CC2)cc1	x	112.0	10.3
Cc1nnc(NC(=O)c2ccc(S(=O)(=O)N(C)Cc3ccccc3)cc2)o1	30.9*	76.7	3.7
O=S(=O)(c1ccc(S(=O)(=O)N(Cc2ccc(F)cc2)C2CCCC2)cc1)N1CCCC1	69.9	90.6	3.5
O=C(CSc1nc2ccccc2s1)Nc1ncccn1	88.8	84.9	-12.4
Brc1ccc(-c2nnc3n2-c2ccccc2CC3)cc1	x	116.6	-2.7
COCc1nnc(NC(=O)c2ccc(S(=O)(=O)N3CCCCCC3)cc2)o1	46.9	69.7	3.2
CN(C)CCCNC(CC(=O)Nc1ccc(Cl)cc1)C(=O)O (stereo unspecified)	69.8	128.4	-1.0
